CHT inh: human CHT choline transport inhibition; AID 488975; B-score at 10 µM; CHT-expressing cells, membrane potential dye, choline response; hits give low values; hit rate 0.86% among 310,000; Q9GZV3;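 active means B-score over 3 SD under the library average, and starting fluorescence ratio not unusually high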;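 further: choline stimulus applied at its EC90 after an EC20 pre-addition; B-score computed on integrated fluorescence ratio after choline addition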
TMEM16A inh: blocks the mouse calcium-activated chloride channel TMEM16A; HEK293 TMEM16A/YFP iodide influx fluorescence, ionomycin; hit rate 1.2% among 310,000; AID 588511; normalized B-score (activity score, 25-100; higher = stronger inhibition) at 10 µM;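 active means ratio plate-corrected score three or more library SD toward inhibition, starting fluorescence score within five deviations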;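 further: score derived from kinetic fluorescence span divided by baseline fluorescence per well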
CHT PAM: allosterically activates the human high affinity choline transporter; CHT-expressing cells, membrane potential dye, choline EC20; hits give high values; LV-AA mutant CHT in HEK293 cells; Q9GZV3; AID 488977; hit rate 0.49% among 310,000; B-score at 10 µM;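 active means initial fluorescence not abnormally high and integrated response B-score, plate-corrected, over 3 SD above library mean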
ANO1 activ: activators or potentiators of mouse TMEM16A chloride channel | Q8BHY3 | HEK293 TMEM16A/YFP-H148Q/I152L, iodide quench fluorescence; hits give low values | B-score at 10 µM | hit rate 0.3% among 340,000 | AID 623877;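 active means fluorescence-ratio B-score plate-corrected deviation score at least 3 library SD below zero, with starting fluorescence score within 5 deviations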;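 further: channel opened by trigger with iodide after compound preincubation; score built on the fluorescence ratio of max minus min over baseline; more negative score means more quench and so TMEM16A activation or potentiation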
CHT activ conf: human CHT activation, confirmatory screen; hit rate 91% among 2,500; CHT-expressing cells, membrane potential dye fluorescence (FDSS); % of choline EC20–EC90 response window; HEK293 expressing CHT LV-AA mutant; choline added at its EC20; shares compounds with CHT PAM; activation, % at 10 µM;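 active means primary screen active, with duplicate mean activation above negative control mean plus 3 SD, cut at about 11% in these data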
HEK293 MP dye: activity in parental HEK293 cells lacking CHT; shares compounds with CHT PAM; membrane potential dye fluorescence (FDSS); measured after EC20 choline addition; ratio readout change at 10 µM, hits read low; hit rate 62% among 2,500; AID 623908;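 active means duplicate-averaged ratio beyond 3 SD from buffer wells, up or down, though filed actives are nearly all decreases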
Active calls of the source: *; i = inactive; · = no result shown. Rows were chosen to be rich in hits. Some 2.4% of all compounds tested hit in one or more screens of this group.

SMILES	CHT inh	TMEM16A inh	CHT PAM	ANO1 activ	CHT activ conf	HEK293 MP dye
COC(=O)C1=C(C)N(Cc2ccccc2)C(=NCc2ccccc2)N[C@H]1c1cccc(F)c1	i	i	16.1*	i	39.6*	i
COc1ccc2sc(N(CCN(C)C)C(=O)/C=C/c3cccs3)nc2c1	i	i	i	i	·	·
NC(=O)C1(N2CCCCC2)CCN(C(=S)Nc2ccccc2)CC1	i	i	i	i	·	·
Cc1ccccc1NC(=S)NNc1ncc(C(F)(F)F)cc1Cl	i	i	i	i	·	·
Cc1ccc(F)cc1NC(=O)COC(=O)c1ccc2ncsc2c1	·	·	·	i	·	·
Cc1cc(C)c2cc(CN(CCCO)S(=O)(=O)c3ccccc3F)c(=O)[nH]c2c1	i	i	i	i	·	·
Cc1ccc(SC(C)C(=O)Nc2ccccc2-c2ccccc2)cc1 (stereo unspecified)	i	i	i	i	7.2	i
Cn1c(NN)nc2sc3c(c2c1=O)CC(C)(C)OC3	i	i	i	i	·	·
COc1ccc(N2CCN(C(=O)c3cc4c(s3)CCCCC4)CC2)cc1	·	·	·	i	·	·
CC(Nc1nc(N2CCNCC2)nc2ccccc12)c1ccccc1 (stereo unspecified)	i	i	7.12*	i	44.1*	-51.6*
Cc1cc(NC(=O)CSc2ccc3nnc(-c4ccccc4)n3n2)no1	i	i	7.05*	i	47.6*	-31.6*
CCC1CCCCN1S(=O)(=O)c1ccc(NC(=O)C2CCN(C(=O)c3ccco3)CC2)cc1 (stereo unspecified)	i	i	i	i	·	·
COc1ccc(NC(=O)C(c2cc3c(cc2[N+](=O)[O-])OCO3)N(C)C)cc1 (stereo unspecified)	i	i	i	i	·	·
COc1ccc(C(=O)C[n+]2cc(Br)cc3ccccc32)cc1[N+](=O)[O-]	i	i	i	i	30.8*	-38.1*
Cc1c(C(=O)N2CCCCC2)c(S(=O)(=O)NCc2ccc(Cl)cc2)c(C)n1C	i	i	i	i	·	·
Cc1cc(N2CCC(N(C)C3CCCC3)CC2)nc2cc(O)ccc12	i	i	12.4*	i	31.3*	-73.3*
CCC1CCCCN1CCCNC(=O)C1CCN(Cc2nc(-c3ccc(Cl)cc3)oc2C)CC1 (stereo unspecified)	i	i	i	i	36.1*	-29.6*
COc1cc(OC)c(NS(=O)(=O)c2ccc3c(c2)NC(=O)CO3)cc1Cl	i	i	i	i	·	·
O=C(N/N=C/c1cccs1)c1cc(-c2ccncc2)nc2ccccc12	i	i	i	i	43.7*	i
Cc1cc(C(=O)CSc2nnc(N)s2)c(C)n1Cc1cccs1	i	i	i	i	·	·
COc1ccc(-n2c(C)c(C)c3c(NCCN(C)C)ncnc32)cc1	i	i	7*	i	45.2*	-33.4*
CCOc1ccccc1NC(=O)CN1C(=O)COc2ccc(C)cc21	i	i	i	i	·	·
CCc1ccc(OCCCC(=O)Nc2nnc(C3CCCO3)s2)cc1 (stereo unspecified)	i	i	i	i	·	·
CSc1nnc2c(n1)OC(C)=Nc1ccccc1-2	i	i	i	i	40.7*	-40.6*
CCN(CC)S(=O)(=O)c1cccc(-c2nnc(SCC(=O)c3cc(C)n(C)c3C)o2)c1	i	i	i	i	·	·
SMILES	CHT inh	TMEM16A inh	CHT PAM	ANO1 activ	CHT activ conf	HEK293 MP dye
Cc1ccccc1Nc1nc(N)c2ccccc2n1	i	i	6.82*	i	11.0*	-44.2*
N#C/C(=C\c1cccnc1)C(=O)Nc1cccc(Cl)c1	i	i	i	i	·	·
COc1ccc(C(=O)C(CCC(CNC(C)(C)C)C(=O)c2ccc(OC)cc2)CNC(C)(C)C)cc1 (stereo unspecified)	i	i	6.56*	i	28.4*	i
O=C(COC(=O)Cc1ccc(S(=O)(=O)N2CCOCC2)s1)NCc1ccc(Cl)cc1	i	i	i	i	·	·
Cc1ccc2c(n1)sc1c(N)ncnc12	i	i	8.32*	i	53.2*	-32.4*
Cn1ncc(C#N)c1/N=C/N(Cc1ccccc1)Cc1ccccc1	i	i	15.7*	i	45.9*	i
COc1cc(OC)cc(C(=O)NCCCCc2ccccc2)c1	i	i	i	i	·	·
Cn1c(=O)c(=O)n(C)c2cc(N3CCOCC3)c(NS(=O)(=O)c3ccc(F)c(Cl)c3)cc21	i	i	6.56*	i	48.5*	-51.4*
CCOC(=O)/C(=C\c1cccc(O)c1)c1nc2sc(C)c(C)c2c(=O)[nH]1	i	i	i	i	·	·
O=C(NCC(=O)N(Cc1cccs1)C(C(=O)NC1CCCCC1)c1ccco1)c1ccco1 (stereo unspecified)	i	i	i	i	·	·
Cc1cc(N2CCOCC2)nc2ccc(NC(=O)CCC(=O)N3CCCC(C)C3)cc12 (stereo unspecified)	i	i	i	i	41.0*	-36*
CCN1CCN(c2nc3c(C)cccn3c(=O)c2/C=C(\C#N)C(=O)NCCOC)CC1	i	i	8.68*	i	59.6*	-62*
CN(CCOc1ccccc1)CC(=O)Nc1ccc(Cl)c(S(=O)(=O)N(C)C)c1	i	i	7*	i	5.3	i
COCCN=c1scc(-c2ccco2)n1/N=C/c1ccc(O)c(O)c1O	i	i	i	i	·	·
O=S(=O)(c1cccc(Cl)c1)N1CCN(S(=O)(=O)c2ccc3c(c2)OCCO3)CC1	·	·	·	i	·	·
Cc1ccc(C(=O)c2cc([N+](=O)[O-])ccc2N2CC(C)OC(C)C2)cc1 (stereo unspecified)	i	i	i	i	·	·
COc1ccc(N2CCN(c3oc(COc4ccc(Cl)cc4Cl)nc3C#N)CC2)cc1	i	i	9.51*	i	26.9*	i
CCOc1ccccc1N(CC(=O)NCc1ccccc1)C(=O)CCC(=O)Nc1cc(C)ccn1	i	i	i	i	·	·
COc1ccccc1C(=O)NCC(=O)NNC(=O)C1COc2ccccc2O1 (stereo unspecified)	i	i	i	i	·	·
CCc1cc2c(CN3CCN(CCO)CC3)cc(=O)oc2cc1O	i	i	i	i	37.5*	-29.6*
O=C(CN(C(=O)Cn1nnc(-c2ccc(F)cc2)n1)c1cccc(F)c1)NC1CCCC1	i	i	i	i	·	·
O=C(C1CC1)N1CCN(c2ccnc3cc(Cl)ccc23)CC1	i	i	7.33*	i	65.5*	-67.4*
